# In PubChem BioAssay:
# The source made the active and inactive calls. Unless noted, the rule behind the calls is not given here.
# Assays:
# [1] = compounds binding Alexa647 anti-His antibody – biochemical, small-molecule microarray, 635 nm fluorescence, artefact control for SMM control protein annotation, primary screen (AID 1128); conditions: higher = more signal;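 note: score merges feature fluorescence with signal-to-noise for each printed compound spot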
# [2] = test system: Human papillomavirus type 1a E7 protein (residues 1-88); assay: HPV1a E7 small-molecule binders, primary screen, biochemical, small-molecule microarray, residues 1-88, 635 nm (AID 1129); conditions: small-molecule microarray binding, fluorescence 635 nm; higher = more signal
# [3] = molecular target: Focal adhesion kinase 1 (Homo sapiens) (UniProt Q05397); assay: PTK2 protein binding on printed compound slides – biochemical, small-molecule microarray, 635/667 nm fluorescence, BSA, DTT, primary screen (AID 1130); conditions: 635 nm fluorescence, higher = more signal;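 note: composite of spot emission at 667 nm and signal to noise over triplicate slides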
# [4] = test system: Fibrinogen (Alexa647-labelled); assay: Alexa647-fibrinogen binding to printed small molecules – biochemical, small-molecule microarray, 635/667 nm fluorescence, artefact control for SMM control-protein annotation, profiling panel (AID 1131); conditions: fibrinogen-A647 binding fluorescence, higher = more signal;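 note: z-score merges 667 nm fluorescence with per-spot signal-to-noise over triplicate slides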
# [5] = molecular target: Follistatin (Homo sapiens) (UniProt P19883); assay: FST protein binding to printed compounds – biochemical, small-molecule microarray, 635/667 nm fluorescence, primary screen (AID 1132); conditions: 635 nm fluorescence, higher = more signal
# [6] = molecular target: Fibroblast growth factor 2 (Homo sapiens) (UniProt P09038); assay: basic fibroblast growth factor binding to printed compounds – biochemical, small-molecule microarray, 635/667 nm fluorescence, primary screen (AID 1133); conditions: FGF2, fluorescence 635/667, higher = more signal
# [7] = JC-1 mitochondrial potential readout, lung cancer cells – cell-based, A549, JC-1 fluorescence, basal, 24 h, 100 nL, profiling panel (AID 1138); conditions: higher = more signal;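 note: A549 lung adenocarcinoma cells under basal conditions with no added stimulus; test concentration not given here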
# Lefty1 = Lefty1 protein binding to printed compounds – biochemical, small-molecule microarray, 635/667 nm fluorescence, primary screen (AID 1139); conditions: fluorescence 635/667, higher = more signal
# [8] = test system: wheat germ agglutinin (Triticum aestivum), Alexa647-labelled; assay: Alexa647-WGA lectin binding to printed small molecules – biochemical, small-molecule microarray, 635/667 nm fluorescence, artefact control for SMM control-protein annotation, profiling panel (AID 1140); conditions: WGA-A647 binding, 635 nm fluorescence, higher = more signal;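 note: score merges 667 nm feature emission with signal to noise over triplicate slides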
# [9] = molecular target: Luciferin 4-monooxygenase (Photinus pyralis) (UniProt P08659); assay: inhibition of purified Photinus pyralis luciferase – biochemical, luminescence, purified enzyme, 2006 set, primary screen (AID 1141); conditions: purified firefly luciferase, SteadyGlo luminescence, 30 min; higher = more signal, called active from +8 up or from −8 down;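 note: cell-free assay with purified firefly luciferase at 100 ng per well in PBS; test concentration not given here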
# [10] = test system: Wnt5a (protein binding on small-molecule microarray); assay: small molecules binding Wnt5a protein – biophysical, small-molecule microarray, 635/667 nm fluorescence, primary screen (AID 1142); conditions: 635 nm fluorescence, higher = more signal;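 note: fluorescence read at 667 nm with signal to noise per printed feature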
# [11] = ATP-based viability of Huh7 replicon cells – cell-based, CellTiter-Glo luminescence, basal, 48 h, cytotoxicity control for HCV replication inhibitor project, primary screen (AID 1143); conditions: higher = more signal, called active from +8 up or from −8 down;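 note: Huh7 hepatoma cells carrying a hepatitis C replication reporter with no stimulus; test concentration not given here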
# [12] = Pseudomonas biofilm growth suppression – PAO1 strain, BacTiter-Glo luminescence, LB-PBS, primary screen (AID 1144); conditions: P. aeruginosa PAO1 biofilm, 12 h, higher = more signal
# [13] = basal CRE-LacZ reporter activity in PC12 – cell-based, unstimulated, primary screen (AID 1145); conditions: no forskolin, luminescence, 4.5 h, higher = more signal, called active from +8 up or from −8 down
# [14] = forskolin-driven CRE-LacZ activity in PC12 – cell-based, CRE-LacZ reporter, forskolin-stimulated, primary screen (AID 1146); conditions: luminescence, 4.5 h, higher = more signal, called active from +8 up or from −8 down;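 note: PC12 cells with 6xCRE LacZ reporter stimulated by forskolin 10 µM; beta-galactosidase reporter signal reflecting CREB driven transcription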
# [15] = molecular target: Streptavidin (Streptomyces avidinii) (UniProt P22629); assay: compounds binding control protein streptavidin – biophysical, small-molecule microarray, 635/667 nm fluorescence, artefact control for SMM compound annotation, primary screen (AID 1147); conditions: higher = more signal;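 note: signal reflects streptavidin binding to arrayed compounds as a control protein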
# [16] = probe aInhba binding on compound microarray – biochemical, small-molecule microarray, 635/667 nm fluorescence, primary screen (AID 1148); conditions: higher = more signal;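 note: score merges 667nm spot fluorescence with signal-to-noise for antibody binding to printed compounds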
# Torsin-1A (Homo sapiens) [17] = molecular target: Torsin-1A (Homo sapiens) (UniProt O14656); assay: TOR1A wild-type binding on microarray – cell lysate, small-molecule microarray, lysate, 635/667 nm, primary screen (AID 1149); conditions: COS7 hTOR1A-WT lysate, 635 nm fluorescence, higher = more signal
# Torsin-1A (Homo sapiens) [18] = molecular target: Torsin-1A (Homo sapiens) (UniProt O14656); assay: torsin A mutant lysate binding on microarrays – cell lysate, small-molecule microarray, COS7 lysate, 635/667 nm fluorescence, primary screen (AID 1150); conditions: COS7 hTOR1A mutant lysate, 635 nm fluorescence, higher = more signal;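 note: score pools 667 nm emission and signal to noise measuring lysate protein binding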
# [19] = test system: Sonic hedgehog protein (Shh); assay: Sonic hedgehog microarray binding compounds – biochemical, small-molecule microarray, 635/667 nm fluorescence, primary screen (AID 1151); conditions: 635 nm fluorescence, higher = more signal;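 note: Shh protein binding to compounds spotted on small-molecule microarray slides; score combines spot fluorescence intensity with signal-to-noise across triplicate slides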
# Focal adhesion kinase 1 (Homo sapiens), sequence (Q05397 whole entry, looked up): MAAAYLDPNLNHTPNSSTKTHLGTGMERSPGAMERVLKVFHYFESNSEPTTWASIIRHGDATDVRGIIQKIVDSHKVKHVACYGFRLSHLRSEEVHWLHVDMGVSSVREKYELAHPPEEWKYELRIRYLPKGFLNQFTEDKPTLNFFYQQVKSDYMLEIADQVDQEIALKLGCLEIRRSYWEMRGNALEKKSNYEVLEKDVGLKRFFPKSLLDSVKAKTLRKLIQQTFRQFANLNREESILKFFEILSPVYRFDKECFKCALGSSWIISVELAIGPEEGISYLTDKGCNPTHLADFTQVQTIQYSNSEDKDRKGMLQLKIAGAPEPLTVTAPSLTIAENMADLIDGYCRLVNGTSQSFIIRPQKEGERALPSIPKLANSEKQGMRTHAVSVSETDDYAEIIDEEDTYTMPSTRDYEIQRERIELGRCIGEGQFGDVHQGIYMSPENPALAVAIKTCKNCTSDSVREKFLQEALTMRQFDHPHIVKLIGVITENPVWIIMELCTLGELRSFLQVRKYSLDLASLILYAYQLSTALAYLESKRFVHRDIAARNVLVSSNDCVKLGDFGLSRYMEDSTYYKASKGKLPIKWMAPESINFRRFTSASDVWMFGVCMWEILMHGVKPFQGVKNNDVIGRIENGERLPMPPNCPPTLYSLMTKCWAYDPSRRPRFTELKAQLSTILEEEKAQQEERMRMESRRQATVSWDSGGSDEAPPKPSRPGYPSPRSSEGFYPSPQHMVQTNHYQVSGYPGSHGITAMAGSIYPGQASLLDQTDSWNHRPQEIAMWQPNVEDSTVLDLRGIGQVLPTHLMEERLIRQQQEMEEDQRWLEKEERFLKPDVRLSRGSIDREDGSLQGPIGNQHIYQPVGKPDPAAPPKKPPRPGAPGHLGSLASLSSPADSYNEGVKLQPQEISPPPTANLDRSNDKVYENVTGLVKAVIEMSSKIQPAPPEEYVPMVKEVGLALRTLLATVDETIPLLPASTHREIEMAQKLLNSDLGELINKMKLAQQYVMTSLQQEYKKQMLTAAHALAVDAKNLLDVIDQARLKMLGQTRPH
# Follistatin (Homo sapiens), sequence (P19883 whole entry, looked up): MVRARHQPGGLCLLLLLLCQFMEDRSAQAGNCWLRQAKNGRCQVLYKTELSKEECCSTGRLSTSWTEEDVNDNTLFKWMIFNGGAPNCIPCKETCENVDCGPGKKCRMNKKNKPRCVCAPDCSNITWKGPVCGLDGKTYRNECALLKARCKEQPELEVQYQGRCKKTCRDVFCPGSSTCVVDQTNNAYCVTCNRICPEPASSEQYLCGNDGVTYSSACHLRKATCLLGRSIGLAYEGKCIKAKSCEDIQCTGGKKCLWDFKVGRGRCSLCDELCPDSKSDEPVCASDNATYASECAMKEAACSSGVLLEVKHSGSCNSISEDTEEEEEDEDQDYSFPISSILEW
# Fibroblast growth factor 2 (Homo sapiens), sequence (P09038 whole entry, looked up): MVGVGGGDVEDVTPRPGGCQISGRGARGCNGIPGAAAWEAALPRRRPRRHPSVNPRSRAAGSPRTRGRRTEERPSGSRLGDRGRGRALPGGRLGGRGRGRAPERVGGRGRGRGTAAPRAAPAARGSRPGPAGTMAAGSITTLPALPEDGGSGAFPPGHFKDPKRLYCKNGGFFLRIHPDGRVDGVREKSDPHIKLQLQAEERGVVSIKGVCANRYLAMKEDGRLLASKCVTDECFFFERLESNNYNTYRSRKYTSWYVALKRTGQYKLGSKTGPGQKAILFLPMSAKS
# Luciferin 4-monooxygenase (Photinus pyralis), sequence (P08659 whole entry, looked up): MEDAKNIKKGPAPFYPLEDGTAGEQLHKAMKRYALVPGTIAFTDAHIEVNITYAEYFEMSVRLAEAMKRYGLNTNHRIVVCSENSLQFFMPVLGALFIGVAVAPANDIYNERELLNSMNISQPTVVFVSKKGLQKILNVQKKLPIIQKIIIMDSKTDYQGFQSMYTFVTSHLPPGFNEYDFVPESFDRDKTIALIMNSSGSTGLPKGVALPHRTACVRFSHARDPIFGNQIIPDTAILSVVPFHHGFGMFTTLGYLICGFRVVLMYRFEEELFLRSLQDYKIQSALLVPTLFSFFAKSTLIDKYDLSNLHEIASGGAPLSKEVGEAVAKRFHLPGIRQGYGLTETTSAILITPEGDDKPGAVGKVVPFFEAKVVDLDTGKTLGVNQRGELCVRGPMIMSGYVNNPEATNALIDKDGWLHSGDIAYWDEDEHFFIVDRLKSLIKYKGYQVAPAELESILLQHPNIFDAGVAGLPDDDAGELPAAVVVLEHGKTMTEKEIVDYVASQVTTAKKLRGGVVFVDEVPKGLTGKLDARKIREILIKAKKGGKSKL
# Streptavidin (Streptomyces avidinii), sequence (P22629 whole entry, looked up): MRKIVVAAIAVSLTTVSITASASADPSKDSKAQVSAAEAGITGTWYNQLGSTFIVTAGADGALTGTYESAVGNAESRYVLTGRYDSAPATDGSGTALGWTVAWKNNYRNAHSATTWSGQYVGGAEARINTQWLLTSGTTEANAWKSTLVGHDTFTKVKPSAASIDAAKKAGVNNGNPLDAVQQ
# Torsin-1A (Homo sapiens), sequence (O14656 whole entry, looked up): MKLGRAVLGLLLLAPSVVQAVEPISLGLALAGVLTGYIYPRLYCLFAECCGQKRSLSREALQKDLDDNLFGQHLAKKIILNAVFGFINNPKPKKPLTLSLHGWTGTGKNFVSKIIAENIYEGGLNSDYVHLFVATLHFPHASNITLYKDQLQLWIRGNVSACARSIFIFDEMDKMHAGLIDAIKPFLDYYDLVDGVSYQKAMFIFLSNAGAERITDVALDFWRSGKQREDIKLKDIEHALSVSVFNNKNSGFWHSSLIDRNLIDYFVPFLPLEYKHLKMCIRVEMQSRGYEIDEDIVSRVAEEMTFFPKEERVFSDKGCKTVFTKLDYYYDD
Compound,composite z-score [1],composite z-score [2],composite z-score [3],composite z-score [4],composite z-score [5],composite z-score [6],z-score [7],composite z-score (Lefty1),composite z-score [8],z-score [9],composite z-score [10],z-score [11],z-score [12],z-score [13],z-score [14],composite z-score [15],composite z-score [16],composite z-score (Torsin-1A (Homo sapiens) [17]),composite z-score (Torsin-1A (Homo sapiens) [18]),composite z-score [19]
CC(=O)C1=CCC(c2ccccc2)N(S(=O)(=O)c2ccc(C)cc2)C1 (stereo not given),1.8,1.19,0.362,0.757,0.798,-0.194,-1.16,0.176,1.21,1.6 (inactive),-0.004,-1.06 (inactive),-0.65 (inactive),-0.116 (inactive),0.151 (inactive),1.69,-0.0087,0.911,1.55,-0.194
CC(c1ccccc1)C(O)C1C=CC2C(=O)NC(=O)C2N1Nc1ccccn1 (stereo not given),1.28,0.997,-0.0073,0.675,1.12,0.458,0.845,0.335,0.528,-1.64 (inactive),0.211,1.25 (inactive),-1.1 (inactive),-0.329 (inactive),-1.03 (inactive),0.0932,0.0906,0.763,0.197,0.341
O=C1OCCC=C[C@H]2OC34C=CCN(Cc5ccccc5)C(=O)[C@H]3N(CCCO)C(=O)[C@@H]4C12 (stereo not given in full),1.76,-1.17,-0.0769,-0.887,-0.145,-0.349,-0.778,0.181,-0.194,0.0952 (inactive),-0.419,-3.89 (inactive),-2.36 (inactive),-1.31 (inactive),-1.18 (inactive),-0.399,-0.128,-0.8,-0.586,-0.174
O=C1OCC=C[C@H]2OC34C=CCN(c5ccc(Cl)cc5)C(=O)[C@H]3N(CCCCCCO)C(=O)[C@@H]4[C@@H]12 (stereo not given in full),1.41,-0.777,-0.209,-2.01,-1.57,-0.705,1.82,-1.09,-0.892,-0.71 (inactive),-0.557,-0.652 (inactive),1.36 (inactive),1.41 (inactive),-0.0889 (inactive),-0.857,-0.0494,-1.39,-1.21,-0.38
CN(C)CCCNC(=O)[C@@]1(Cc2ccccc2I)c2ccccc2C(=O)N(Cc2ccccc2C(F)(F)F)[C@H]1c1ccc(CO)cc1,0.984,0.794,0.17,0.836,-0.781,-1.16,0.117,-0.406,-0.203,0.606 (inactive),-0.753,-5.77 (inactive),-0.233 (inactive),0.351 (inactive),-0.742 (inactive),0.154,-0.162,-1.08,0.135,-0.678
CCCCC=C[C@@H](NC(=O)c1ccc(C(=O)OC)cc1)c1ccccc1,0.59,1.05,0.694,0.875,0.293,0.0889,0.769,0.335,0.658,1.73 (inactive),0.301,-2.79 (inactive),0.806 (inactive),-0.185 (inactive),1.11 (inactive),0.994,0.143,-0.225,0.241,0.185
Cc1c(NC(=O)CC#N)c(=O)n(-c2ccccc2)n1C,0.514,0.469,0.616,0.134,0.116,0.291,0.385,0.645,0.114,0.551 (inactive),0.0101,-2.39 (inactive),-0.739 (inactive),-0.671 (inactive),-0.832 (inactive),-0.347,-0.179,0.362,-0.0384,0.642
COC(=O)c1ccc(C(O)C2C=CC3C(=O)N(c4ccccc4)C(=O)C3N2Nc2ccc(C#N)cc2)o1 (stereo not given),0.355,0.889,0.303,1,0.62,0.275,0.385,-0.0841,0.475,-1.32 (inactive),0.304,1.07 (inactive),-1.05 (inactive),1.4 (inactive),-0.22 (inactive),0.337,-0.0901,0.928,0.0721,-0.0224
C=CCOC(=O)[C@@H]1[C@H]2C(=O)O[C@H](c3ccccc3)[C@H](c3ccccc3)N2[C@H](c2ccc(OCCOC(=O)[C@@H]3C[C@@H]4C(=O)NCC(=O)N4[C@@H]3c3cccc(OCCO)c3)cc2)[C@@]12C(=O)Nc1ccc(I)cc12,1.26,1.17,0.259,0.615,1.32,1.31,-1.21,0.914,0.449,-0.408 (inactive),1.02,0.0025 (inactive),-0.0754 (inactive),-0.545 (inactive),-0.844 (inactive),-0.0506,0.458,1.56,1.17,2.1
COC(=O)[C@@]1(Cc2ccc(F)cc2)[C@H]2c3cc(C(=O)N4CCCC4)n(Cc4cccc5ccccc45)c3C[C@H]2CN1C(=O)c1ccccc1,1.98,1.28,2.08,0.83,0.0834,-0.426,0.917,-0.0668,1.06,0.943 (inactive),0.255,-1.8 (inactive),0.233 (inactive),0.397 (inactive),0.422 (inactive),0.95,0.434,0.341,-0.0286,-0.408
